The results in this text go back to PubChem BioAssay AID651820 (National Center for Advancing Translational Sciences (NCATS), 2012).

Among all 340,000 compounds or so, about 12,000 (3.5%) were called active. Another 18% or so got no clear call; they are omitted. This excerpt belongs to a sample that is enriched for actives. A number with no mark means an inactive call. The call rests on the fitted dose curve; in most records, active means well fitted inhibition curve with a large enough effect; inconclusive means small, poorly fitted or top-dose-only effect, or another doubt; inactive means no such curve, though single readings can be large or run the other way.
On the % scale 0 is the no-effect control and ±100 the full control effect; potency means the concentration at half of the fitted maximal effect.

The nature of this test: qHTS Assay for Inhibitors of Hepatitis C Virus (HCV). Conditions: Huh7.5.1 HCVcc-Cre infection, luciferase reporter, 44 h; series mostly up to 41.8 µM; activity change, negative = inhibition: at the top concentration. In outline: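 HCVcc-Cre virus at an moi near 0.5 was added right after compound to cells cultured 4 h from seeding (1,000 cells/well). Luciferase activity was determined 44 h later, 15 min after substrate addition at RT.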
In general terms: In qHTS, concentration-response curves come from the screen itself.
For the molecule `CCOC(=O)c1c(NC(=S)NC(=O)c2ccco2)sc2c1CCCC2`, the “activity change, negative = inhibition” value was -9.06%.

As for `Cc1c(O)c(C)c2c(c1O)C(=O)C[C@@H](c1ccccc1)O2`, the “activity change, negative = inhibition” value was -1.63%.

As to `COc1cccc(COC(=O)C2CCN(S(=O)(=O)c3cccs3)CC2)c1OC`, the “activity change, negative = inhibition” value was 1.34%.

As for `C=CC[C@@H](CC(=O)N[C@@H](CO)Cc1ccccc1)C(=O)NCCOC(=O)[C@@H](CC=C)CC(=O)OC(C)(C)C`, the “activity change, negative = inhibition” value is 21.7%.

With `CCCCCCCCCCOC(=O)Cn1c(COc2ccc(C)cc2)[n+](C)c2ccccc21`, the Potency was 31.6 µM (active).

For the molecule `COC(=O)[C@H](C)NC(=O)Nc1ccc(OC(F)(F)F)cc1`, the “activity change, negative = inhibition” value is 8.34%.

With `Cc1ccc2nc(-c3ccncc3)cc(C(=O)Nc3ccc(OC(F)F)cc3)c2c1`, the Potency is 8.91 µM (active).

Regarding `Nc1nnc(SCC(=O)NCC(=O)Nc2ccc(F)c(F)c2F)s1`, the “activity change, negative = inhibition” value is -23.5%.

For the molecule `Cc1ccc(NC(=O)c2cc3ccccc3o2)cc1`, the “activity change, negative = inhibition” value is -10.5%.

As to `CN(C(=O)Cn1nnc(-c2ccc(F)cc2)n1)C1CCS(=O)(=O)C1` (stereo unspecified), the “activity change, negative = inhibition” value is -3.26%.

For `CC(C)(CNC(=O)CNC(=O)C1CCCCC1)N1CCOCC1`, the “activity change, negative = inhibition” value was 7.89%.

Turning to `COc1cccc(CNC(=O)COC(=O)CN2C(=O)NC3(CCCCC3C)C2=O)c1` (stereo unspecified), the “activity change, negative = inhibition” value was -8.27%.

Turning to `COc1ccc(-c2nn(-c3ccccc3)cc2C(=O)Nc2nccs2)cc1OC`, the Potency is 2.51 µM (active).

Take `CCCCc1ccc(NC(=O)CN2C(=O)NC(Cc3ccccc3)C2=O)cc1` (stereo unspecified): the “activity change, negative = inhibition” value is -11.5%.

Turning to `CCCCNCCS(=O)(=O)NCc1ccccc1`, the “activity change, negative = inhibition” value was 9.37%.

As for `CN(Cc1ccccn1)Cc1nc(-c2ccc(Cl)cc2)no1`, the “activity change, negative = inhibition” value was -23.6%.

In the case of `Cc1cccc(N2O[C@H]3C=CC2CCCC3)n1`, the Potency was 25.1 µM (active).

`N#CC1=C(N)Oc2cc(N)ccc2C1c1ccccc1` (stereo unspecified): the “activity change, negative = inhibition” value was -25.3%.

Take `CCCN(CC1CC1)C(=O)COC(=O)c1ccc(C)cc1O`: the “activity change, negative = inhibition” value is -14.8%.

With `COc1ccccc1CNS(=O)(=O)c1cc2c3c(c1)CCC(=O)N3CCC2`, the “activity change, negative = inhibition” value was -27.5%.

For the molecule `Cc1noc(C)c1NC(=O)Nc1cccc2c1O[C@H](CN(C)S(=O)(=O)c1c(C)noc1C)[C@@H](C)CN([C@H](C)CO)C2=O`, the “activity change, negative = inhibition” value was 2.45%.

Turning to `Cc1cc(C)c(C=NNc2nc3c([nH]2)c(=O)n(C)c(=O)n3C)c(C)c1`, the “activity change, negative = inhibition” value was -8.43%.

Take `O=C1CN(C(=O)COC(=O)/C=C/c2ccc(F)cc2)c2ccccc2N1`: the “activity change, negative = inhibition” value was 3.6%.

As to `CCOC(=O)c1c(C)nc2c(c1C)c(=O)oc1ccccc12`, the “activity change, negative = inhibition” value was 11.3%.

In the case of `c1ccc(C(=NNc2nc3ccccc3s2)c2ccccn2)cc1`, the Potency was 1.58 µM (active).

As to `Cc1cccc(N2CCN(Cc3nc(C4CC4)no3)CC2)n1`, the “activity change, negative = inhibition” value was 16.5%.

In the case of `Nc1nonc1-n1nnc(C(=O)N/N=C/c2ccccc2O)c1CN1CCCC1`, the “activity change, negative = inhibition” value is -7.74%.

On to `CN(C)S(=O)(=O)c1cccc(NC(=O)Cc2ccsc2)c1`, for which the “activity change, negative = inhibition” value is -5.68%.

In the case of `Cn1c(SCC(=O)N2CCCc3ccccc32)nc2ccccc2c1=O`, the Potency is 12.6 µM (active).

Regarding `Cc1csc(NC(=O)C2=COCCO2)n1`, the “activity change, negative = inhibition” value is -13.4%.

As for `c1ccc(CCc2ccccn2)cc1`, the “activity change, negative = inhibition” value is 21.4%.

As to `COc1ccc(NS(=O)(=O)c2ccc(Oc3c(C#N)cccc3C#N)cc2)cc1`, the Potency was 17.8 µM (active).

Take `CCN(CC)CCCNC(=O)Cn1cnc2sc(C)c(S(=O)(=O)N3CCN(c4ncccn4)CC3)c2c1=O`: the “activity change, negative = inhibition” value is -1.55%.

Take `COc1cccc(NC(=O)C2CCCN2C(=O)OCc2ccccc2)c1` (stereo unspecified): the “activity change, negative = inhibition” value was 13.3%.

Regarding `Cc1ccc(C)c(NC(=O)COC(=O)c2nn(C)c(=O)c3ccccc23)c1`, the “activity change, negative = inhibition” value was 22.1%.

Take `COc1ccccc1N1CCN(C(=O)c2ccc(Cl)c(S(=O)(=O)N3CCCC3)c2)CC1`: the Potency is 11.2 µM (active).

As for `CCN(C(=O)COC(=O)CCOc1cccc(C)c1)c1c(N)n(Cc2ccccc2)c(=O)[nH]c1=O`, the “activity change, negative = inhibition” value was 23.4%.

In the case of `CN(C(=O)COC(=O)Cc1ccccc1[N+](=O)[O-])C1CCS(=O)(=O)C1` (stereo unspecified), the “activity change, negative = inhibition” value was 13.9%.

In the case of `Cc1cccc(NC(=O)c2cccc(S(=O)(=O)N3CCCC3)c2)n1`, the “activity change, negative = inhibition” value is 7.31%.

As to `COc1ccc(C)cc1NC(=O)CSc1nc(SC)ns1`, the Potency is 11.2 µM (active).

`COc1ccc(OCC(O)CNCCNc2nccc(C(F)(F)F)n2)cc1` (stereo unspecified): the “activity change, negative = inhibition” value was 28.7%.

Consider `N=C1c2ccccc2-c2ccccc21`, for which the “activity change, negative = inhibition” value was 8.98%.

Turning to `O=C(Nc1ccccc1Cl)Nn1cnnc1`, the “activity change, negative = inhibition” value is 22.4%.

`CCC(C)N(C(=O)Cn1nc(C)c([N+](=O)[O-])c1C)C1CCS(=O)(=O)C1` (stereo unspecified): the “activity change, negative = inhibition” value is 35.7%.

In the case of `CS(=O)(=O)c1ccc(C(=O)NNC(=O)c2cccs2)cc1`, the “activity change, negative = inhibition” value is 16.1%.

As to `O=C(c1ccc(Cl)nc1)N1CCN(S(=O)(=O)c2ccc3c(c2)OCCO3)CC1`, the “activity change, negative = inhibition” value is -7.42%.

Regarding `CCOc1cc(C=NNC(=O)CCCC(=O)NN=Cc2ccc(O)c(OCC)c2)ccc1O`, the “activity change, negative = inhibition” value was 11.1%.

Consider `CN(CC(=O)Nc1ccc(Cl)c(C(F)(F)F)c1)C(=O)CCC(=O)c1ccccc1`, for which the Potency is 11.2 µM (active).

On to `CCc1ccc2oc(-c3ccc(N)cc3)nc2c1`, for which the Potency was 12.6 µM (active).

With `O=C(c1cccc(S(=O)(=O)N2CCCCCC2)c1)N1CCN(Cc2ccccc2)CC1`, the “activity change, negative = inhibition” value is -17.4%.

Regarding `Cc1cc(C)cc(C(=O)NCCN2CCOCC2)c1`, the “activity change, negative = inhibition” value was 25.1%.
